The values that follow come from PubChem BioAssay (NCATS).

Values joined by “and” are separate entries in the source; they are usually repeats but may differ in a detail not shown here. Equal values may be shown once. Results filed as inconclusive are left out. Some compounds were tested as several samples or in several runs, with calls that do not always agree. Active and inactive are the calls of the source. Calls come from the whole dose curve; as a rule, active = well fitted curve in the direction sought with a large enough effect; inconclusive = small, poorly fitted or top-dose-only effect, or another doubt; inactive = no such curve, though single readings can be large; an effect the other way counts as inactive or inconclusive.

Assay [1] can be described thus: Viability qHTS for spleen associated tyrosine kinase inhibitor (SYKi) naive MV4-11 cells (AID 1963823). Note: nearly all actives have a fitted effect of over 40% in size. An outline of the steps:
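Read-out: CellTiter-Glo luminescence. Exposure: 72 hr, 37 C, 5% CO2, 95% humidity. Cells: MV4-11 without SYK inhibitor history, 500/well, qHTS format.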
On the technique in general: qHTS replaces the single test concentration by a dilution series.

Assay [2] in a line: Viability qHTS for spleen associated tyrosine kinase inhibitor (SYKi) drug resistant MV4-11 cells (AID 1963824). Note: nearly all actives have a fitted effect of over 35% in size. An outline of the steps:
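SYK-inhibitor-resistant MV4-11 AML cells were seeded at 500 per well onto compound and cultured 72 hours (37 °C, 5% CO2). CellTiter-Glo was then added, and after 10 min at room temperature, luminescence gave viability.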

Assay [3] can be described thus: Quantitative highthroughput screen to assess conditional lethalithy of NOMO1 cells grown in RPMI1640 with untreated serum (RPMI+s) (AID 1963876).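 For Viability: 100% = DMSO wells and 0% = empty wells without cells.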 Note: nearly all actives have a fitted effect of over 35% in size. In outline:
(§1)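 Each medium arm—HPLM with 10% dialyzed FBS, or RPMI1640 with 5 mM glucose and 10% untreated or dialyzed FBS—was screened against an 11-point, 3-fold compound titration for 48 h at 37 °C, with CellTiter-Glo luminescence as endpoint.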

Assay [4] is described as follows: Quantitative highthroughput screen to assess conditional lethalithy of NOMO1 cells grown in RPMI1640 with dialyzed fetal bovine serum (RPMI+ds) (AID 1963877).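 For Viability: series mostly up to about 46 µM; 100% = DMSO control wells and 0% = empty wells.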 Note: nearly all actives have a fitted effect of over 30% in size. An outline of the steps: as §1
A short description of assay [5]: Quantitative highthroughput screen to assess conditional lethalithy of NOMO1 cells grown in Human Plasma-Like Medium with dialyzed fetal bovine serum (HPLM+ds) (AID 1963878).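 For Viability: 100% = DMSO wells and 0% = empty wells on each plate.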 Note: nearly all actives have a fitted effect of over 35% in size. In outline: as §1
The nature of assay [6]: Quantitative highthroughput screen to assess conditional lethalithy of SEM cells grown in Human Plasma-Like Medium with dialyzed fetal bovine serum (HPLM+ds) (AID 1963882). For Viability: series mostly up to about 46 µM. Note: nearly all actives have a fitted effect of over 35% in size. An outline of the steps: as §1
Assay [7] is described as follows: Quantitative highthroughput screen to assess conditional lethalithy of SEM cells grown in RPMI1640 with unreated serum (RPMI+s) (AID 1963883).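 For Viability: 100% = DMSO wells and 0% = empty wells without cells.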 Note: nearly all actives have a fitted effect of over 35% in size. An outline of the steps:
as §1

Assay [8] can be described thus: Cellular viability qHTS for adrenocortical cancer (ACC) cell line SW-13 (AID 1963989).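 For activity (max response): cells grown in serum-free medium with ITS supplement; % is set by controls: 0 for no effect and ±100 for the full control effect.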 Note: nearly all actives have a fitted effect of over 65% in size. Conditions: SW-13 ACC cells viability, CellTiter-Glo, 48 h; activity (max response): stronger effect = lower value. An outline of the steps:
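IC50 and maximal-response values come from four-parameter logistic fits of titration data. SW-13 cells in serum-free medium received compounds (up to 46 uM final) for 48 h before CellTiter-Glo luminescence.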

The nature of assay [9]: Cellular viability qHTS for adrenocortical cancer (ACC) cell line NCI-H295R (AID 1963990). Note: nearly all actives have a fitted effect of over 60% in size. In outline:
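Adrenocortical carcinoma cells, suspended at 300 000 cells/mL in serum-free DMEM plus ITS, rested overnight before pin transfer of compound. After two days' incubation, ATP-dependent luminescence was recorded and curve-fitted.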

Assay [10] can be described thus: Quantitative highthroughput screen to assess conditional lethalithy of P12 Ichikawa cells grown in RPMI1640 with untreated serum (RPMI+s) (AID 1963881).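 For Viability: series mostly up to about 46 µM; 100% = DMSO wells and 0% = empty wells without cells.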 Note: nearly all actives have a fitted effect of over 35% in size. Conditions: Potency: viability. An outline of the steps:
as §1

Assay [11] in a line: Quantitative highthroughput screen to assess conditional lethalithy of P12 Ichikawa cells grown in RPMI1640 with dialyzed fetal bovine serum (RPMI+ds) (AID 1963880).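 For Viability: 100% = DMSO wells and 0% = empty wells on each plate.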 Note: nearly all actives have a fitted effect of over 35% in size. Conditions: Potency: P12-Ichikawa viability. An outline of the steps:
as §1

The nature of assay [12]: Quantitative highthroughput screen to assess conditional lethalithy of SEM cells grown in RPMI1640 with dialyzed fetal bovine serum (RPMI+ds) (AID 1963884).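 For Viability: series mostly up to about 46 µM; 100% = DMSO control wells and 0% = empty wells without cells.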 Note: nearly all actives have a fitted effect of over 35% in size. An outline of the steps:
as §1

Assay [13] can be described thus: Quantitative highthroughput screen to assess conditional lethalithy of P12 Ichikawa cells grown in Human Plasma-Like Medium with dialyzed fetal bovine serum (HPLM+ds) (AID 1963879). For Viability: series mostly up to about 46 µM. Note: nearly all actives have a fitted effect of over 35% in size. Conditions: Potency: viability. In outline: as §1
Potency is the fitted concentration of half-maximal effect.

For the compound `CC(C)c1cc(-c2n[nH]c(=O)n2-c2ccc3c(ccn3C)c2)c(O)cc1O`, the Potency in assay [1] was 9.2 nM (active) and 9.3 nM (active); in [2], 11.6 nM (active) and 16.6 nM (active); in [3] it was 118 nM (active); in assay [4], 93.5 nM (active); in assay [5], 105 nM (active); in assay [6], 74.3 nM (active). The Potency in [7] is 59 nM (active); in [8], 282 nM (active); in [9], 12.6 nM (active).
`Cc1cnc(Nc2cccc(CN3CCOCC3)c2)nc1Nc1cccc(S(=O)(=O)NC(C)(C)C)c1`: the Potency is 0.0934 µM (active) in assay [1] and 0.186 µM (active) in assay [2]. Besides, the Potency entry in [3], in [4], in [5], in assay [10] and in [9] was “inactive” throughout. In addition, in assay [8], the activity (max response) was -8.11% (inactive).
Consider `Clc1ccccc1C(c1ccccc1)(c1ccccc1)n1ccnc1`, for which the Potency in assay [1] is 5.25 µM (active); in assay [2], 5.25 µM (active); in assay [8], 16400 nM (active); in assay [9], 23100 nM (active). For the same compound, the Potency result in assay [3], in assay [4] and in assay [5] was “inactive” in each case.
With `COC(=O)N[C@H](C(=O)N[C@@H](Cc1ccccc1)[C@@H](O)CN(Cc1ccc(-c2ccccn2)cc1)NC(=O)[C@@H](NC(=O)OC)C(C)(C)C)C(C)(C)C`, the Potency entry in assay [1], in assay [2], in assay [3], in assay [4], in assay [5] and in [11] was “inactive” each time. For the same compound, the Potency entry in assay [10], in [6], in [7], in assay [12] and in [9] was “inactive” each time.
Regarding `COc1c(C)cnc(Cn2cnc3c(Cl)nc(N)nc32)c1C`, the Potency in assay [1] was 0.132 µM (active); in [2], 0.235 µM (active); in assay [3], 743 nM (active); in assay [4] it was 662 nM (active); in [5] it was 662 nM (active); in assay [6] it was 372 nM (active). Moreover, the Potency in assay [7] was 264 nM (active); in assay [12], 296 nM (active); in assay [8], 2000 nM (active); in [9] it was 1780 nM (active).
Turning to `CNC(=O)c1ccc2c(C(=Nc3cccc(CN(C)C)c3)c3ccccc3)c(O)[nH]c2c1`, the Potency in assay [1] was 2.95 µM (active); in assay [2], 5.8 µM (active) and 3.72 µM (active); in assay [3], 20900 nM (active); in assay [4] it was 18700 nM (active); in [5] it was 16600 nM (active); in assay [6], 1870 nM (active). Also, the Potency in assay [7] is 935 nM (active); in assay [9], 22400 nM (active).
For `CC(C)(C)Cn1c(N)nc2ccc(-c3[nH]c(C(C)(C)C)nc3-c3ccc(F)cc3)nc21`, the Potency in assay [1] was 16.6 µM (active); in assay [2] it was 461 nM (active) and 14.8 µM (active); in assay [8], 25100 nM (active). Also, the Potency entry in assay [3], in assay [4], in assay [13], in [11], in [10] and in assay [6] was “inactive” each time.
On to `Cc1nnc(NS(=O)(=O)c2ccc(N)cc2)s1`, for which the Potency result in assay [1], in assay [2], in assay [6], in assay [12] and in assay [9] was “inactive” each time. In addition, the Potency is 9350 nM (active) in [3]; 5260 nM (active) in [4]; 7430 nM (active) in [13]; 13200 nM (active) in [11]; 8330 nM (active) in [10]; 9350 nM (active) in assay [7]. Besides, in [8], the activity (max response) is -2.08% (inactive) and -2.89% (inactive).
With `COc1ccc(C2CC(c3ccccc3)=NN2c2ccc(S(N)(=O)=O)cc2)cc1` (centres undefined), the Potency was 20.9 µM (active) in assay [1]; 18.6 µM (active) in assay [2]; 4180 nM (active) in [3]; 4180 nM (active) in assay [4]; 6620 nM (active) in [13]; 3720 nM (active) in [11]. The Potency is 4180 nM (active) in assay [10], 2350 nM (active) in [6], 1180 nM (active) in [7] and 1660 nM (active) in assay [12].
Regarding `CC(C)[C@@H](CS(=O)(=O)C(C)C)N1C(=O)[C@@](C)(CC(=O)O)C[C@H](c2cccc(Cl)c2)[C@H]1c1ccc(Cl)cc1`, the Potency in assay [1] is 18.6 µM (active); in assay [2] it was 14.6 µM (active) and 16.6 µM (active); in [3], 1660 nM (active); in assay [4] it was 2090 nM (active); in [13] it was 209 nM (active); in assay [11], 1170 nM (active). Further, the Potency is 933 nM (active) in [10], 4170 nM (active) in [6] and 295 nM (active) in [7].
Regarding `N[C@@H](Cc1cc(I)c(Oc2cc(I)c(O)c(I)c2)c(I)c1)C(=O)O`, the Potency result in assay [1], in [3], in assay [4], in [13], in assay [11] and in [10] was “inactive” throughout. Further, the Potency entry in [6], in assay [7], in [12] and in assay [9] was “inactive” throughout. Moreover, the Potency result in assay [2] was “inactive and 1.61 µM (active)”. In assay [8], the activity (max response) is 3.69% (inactive) and -6.52% (inactive).
Regarding `Cc1ccc(S(=O)(=O)Nc2nc3ccccc3nc2Nc2ccc3nsnc3c2)cc1`, the Potency was 10.3 µM (active) in assay [1]; 8.2 µM (active) in assay [2]; 1150 nM (active) in assay [3]; 1620 nM (active) in [4]; 5750 nM (active) in [13]; 4070 nM (active) in [10]. Moreover, the Potency in [6] was 7240 nM (active); in [12], 4070 nM (active). In addition, in assay [8], the activity (max response) was 0.221% (inactive). Also, the Potency result in assay [9] was “inactive”.
As to `O=C1Cc2cc(CCN3CCN(c4nsc5ccccc45)CC3)c(Cl)cc2N1`, the Potency in assay [1] was 11.9 µM (active) and 9.2 µM (active); in assay [2], 3.35 µM (active) and 4.11 µM (active). Further, the Potency entry in [3], in assay [4], in [13], in [11], in [10] and in [6] was “inactive” in each case. Also, the Potency result in assay [12] was “inactive”.
On to `Cc1cc(CN2CCN(c3c(Br)cnc4nc(-c5ccc(N6CCN(C)CC6)cc5)[nH]c34)CC2)no1`, for which the Potency in [1] is 0.0231 µM (active); in [2] it was 29.1 nM (active) and 105 nM (active); in assay [4], 1050 nM (active); in assay [13], 1050 nM (active); in [10], 935 nM (active); in assay [6] it was 935 nM (active). Moreover, the Potency in [7] is 743 nM (active); in [8] it was 31600 nM (active); in assay [9], 28200 nM (active). Besides, the Potency result in [3] is “inactive”.
Turning to `CCNc1cc(NC2CCC(O)CC2)nc(Nc2ccc3c(ccn3Cc3ccccc3)c2)n1` (centres undefined), the Potency in assay [1] was 8.33 µM (active); in [2], 14.6 µM (active). The Potency entry in assay [3], in assay [4], in assay [13], in [11], in [10] and in [6] was “inactive” throughout. For the same compound, the Potency result in assay [9] is “inactive”. The activity (max response) in assay [8] is -9.82% (inactive).
